Assay results reported in PubChem BioAssay (NCI).
Compounds without any hit were thinned out: in the full panel of roughly 83,000, 20% have a hit.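 Single-concentration screen, 48 h exposure, 96-well plates. Endpoint: percent growth. Below 10 = active.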 The source made the active and inactive calls.

The molecules below were run on HL-60(TB) leukemia (assay: NCI-60 one-dose screen, 48 h (100 = growth as untreated, 0 = no growth, -100 = all killed)). Conditions: 10 µM unless noted.
For `Cc1cc(Cl)ccc1NS(=O)(=O)c1ccc(-c2cnc(C3CC3)o2)cc1`, the growth was -36% (active). For `COc1cc(Nc2ncc(F)c(Nc3ccc4c(n3)N(COP(=O)(O)O)C(=O)C(C)(C)O4)n2)cc(OC)c1OC`, the growth was 52.8% (inactive). `c1ccc2nc(Cn3cc[n+](Cc4ccc5ccccc5n4)c3)ccc2c1` was tested, and the growth was 8.58% (active). `C=C1C(=O)O[C@H]2[C@H]1CC/C(COC(=O)c1cc3ccccc3s1)=C\CC[C@@]1(C)O[C@@H]21` was tested, and the growth was -33.8% (active). `CC(=O)O[C@H]1CC[C@]2(C)[C@H]3CC[C@@H]4[C@H]5[C@H](C(C)C)CC[C@]5(C(=O)OCC(CO)(CO)N=C(N)N)CC[C@@]4(C)[C@]3(C)CC[C@H]2C1(C)C` was tested, and the growth was -24.7% (active). `Cc1ccc([P+](Cc2ccc([N+](=O)[O-])cc2)(c2ccc(C)cc2)c2ccc(C)cc2)cc1` was tested, and the growth was -43.8% (active). With `CC(C)(C)c1ccc(OC(=O)Nc2ccccc2)cc1` the growth was 95.9% (inactive). With `CC(=O)OC[C@H]1OC(Sc2sc(C(=O)c3ccc(Br)cc3)c(N)c2-c2nc3ccccc3s2)[C@H](OC(C)=O)[C@@H](OC(C)=O)[C@@H]1OC(C)=O` (stereo not given in full) the growth was 113% (inactive). With `CC(C)C1CCCCC1O` (stereo not given) the growth was 193% (inactive). With `Cc1nc(Nc2ccc(Cl)cc2)c2cnn(-c3ccccc3)c2n1` the growth was 102% (inactive). For `C=CC(=O)N1CCN(c2cccc(Oc3nccc(Nc4nnc(-c5ccc(Br)cc5)s4)n3)c2)CC1`, the growth was 51.1% (inactive). With `COc1ccc(/C=N/OCC(O)CN2CCC(O)CC2)cc1OC1CCCC1` (stereo not given) the growth was 100% (inactive). In the case of `O=C1CC(c2nc3ccccc3s2)CN1C1CCCCC1` (stereo not given), the growth is reported as 91.3% (inactive). With `COc1cc(NC(=O)CCSc2nc3ccc(C)cc3c(=O)n2Cc2ccccc2)cc(OC)c1OC` the growth was 116% (inactive). With `COc1cc2ncnc(Nc3ccc(Oc4ccnc(C)c4)c(C)c3)c2cc1NC(=O)CC1CCSS1` (stereo not given) the growth was -45.8% (active). In the case of `CC(C)[O-].CC(C)[O-].CN(CCN(C)Cc1cc(F)cc(F)c1[O-])Cc1cc(F)cc(F)c1[O-].[Ti+4]`, the growth is reported as 5.88% (active). `Cc1cc2ccccc2c2cc3ccccc3cc12` was tested, and the growth was 49.4% (inactive). With `CCOC(=O)c1c(C)nc2ccccc2c1/C=C/c1cccs1` the growth was 87.3% (inactive). With `CN(C)CCCNc1nc(-c2cccc(C(Cl)(Cl)Cl)c2)nc(C(Cl)(Cl)Cl)n1` the growth was 105% (inactive). In the case of `COc1ccc(-c2nc(SCCC(C)C)nc(N/N=C(/C)c3ccc(N)cc3)c2C#N)cc1`, the growth is reported as 83.8% (inactive). `CCCC1CCCCN1C(=O)OCC(C)C` (stereo not given) was tested, and the growth was 107% (inactive). In the case of `COc1cc(-c2c(C#N)c(N)n3c(nc4ccccc43)c2C#N)cc(Br)c1OC`, the growth is reported as 62.9% (inactive). With `CSc1cccc([N+](=O)[O-])c1` the growth was 91.7% (inactive). With `CNc1ccc(N)cc1` the growth was 109% (inactive). With `NS(=O)(=O)c1ccc(N2N=C(c3ccccc3)CCC2=O)cc1` the growth was 64.2% (inactive). In the case of `COC1=C(C)C(=O)N2[C@@H]1[C@H](c1ccccc1)OC21C=CC(=O)C=C1`, the growth is reported as -11.2% (active). In the case of `c1ccc(-c2nnc(Nc3nnc(-c4ccccc4)s3)s2)cc1`, the growth is reported as 103% (inactive). `O=C1/C(=C/c2ccccc2Br)COc2ccc(O)cc21` was tested, and the growth was 17.1% (inactive). In the case of `COCCn1cc(-c2nc(-c3cc4cccnc4[nH]3)cs2)c2cc(OC)ccc21`, the growth is reported as 55.5% (inactive). In the case of `CC(=O)N1N=C2N(Cc3ccccc3)C(=O)c3c(sc4c3CCCC4)N2C1c1cn(-c2ccccc2)nc1-c1ccc(Cl)cc1` (stereo not given), the growth is reported as 88.5% (inactive). For `CCN(CC)N=Nc1nn(C(=O)Nc2ccc(Cc3ccccc3)cc2)c2ccc(Cl)cc12`, the growth was 60.4% (inactive). For `COc1ccc2c3c(c(OCCCN(C)C)nc2c1)-c1ccc(Cl)cc1C3=O`, the growth was 70.7% (inactive). In the case of `COc1ccc(/C=C2\Oc3cc(OCCCCCN4CCCCC4)ccc3C2=O)cc1OC`, the growth is reported as 97.8% (inactive). For `COc1cc(Nc2nc(NCCN)nc3cc[nH]c(=O)c23)cc(OC)c1`, the growth was 71.8% (inactive). With `CC(C)(C)c1ccc(OCCOC(=O)CBr)cc1` the growth was 75.2% (inactive). For `Clc1ccc(Cn2cc(-c3nc4ccc(Br)nc4n3Cc3ccc(Cl)cc3)c3cccnc32)cc1`, the growth was 94.1% (inactive). For `O=C(Nc1ccc(Oc2cccc(F)c2)c(Cl)c1)c1cnccn1`, the growth was 3.12% (active). `Cc1cc(F)ccc1S(=O)(=O)Nc1cc(-c2c(O)ccc3ccccc23)c(O)c2ccccc12` was tested, and the growth was -10.8% (active). For `CCOC(CNC(=O)c1cccc([N+](=O)[O-])c1)OCC`, the growth was 105% (inactive). With `CCOc1ccc(N2C(N)=NC(N)=NC2(C)C)cc1` the growth was 16.4% (inactive).
